From PubChem BioAssay (NCI)
The panel holds about 83,000 compounds, 20% with a hit somewhere; the sample as a whole holds those more often.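 Single-dose data. Exposure time 48 hours. Values below 10 considered active.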 Active and inactive are the calls of the source.

What follows are molecules tested on MDA-MB-468 breast (assay: NCI-60 one-dose screen, 48 h (100 = growth as untreated, 0 = no growth, -100 = all killed)). Conditions: 10 µM unless noted.

| SMILES | growth |
| --- | --- |
| COc1cccc(-c2nnc(COc3ccc(-c4nc5ccccc5[nH]4)cc3OC)o2)c1 | 84.6% (inactive) |
| c1cc(C2=N[C@@H]3c4ccccc4C[C@@H]3O2)nc(C2=N[C@@H]3c4ccccc4C[C@@H]3O2)c1 | 95.8% (inactive) |
| O/N=C/c1ccc(O)cc1O | 121% (inactive) |
| N#Cc1c(Oc2ccc([N+](=O)[O-])cc2)nc2sc3cc(Cl)ccc3n2c1=N | -39.8% (active) |
| C=C(C)[C@@H]1CC[C@@]2(C(=O)O)CC[C@]3(C)C(CCC4[C@@]5(C)CCC(OS(=O)(=O)c6ccccc6)C(C)(C)C5CC[C@]43C)C12 (stereo not given in full) | 53.9% (inactive) |
| C=CC(O)CCC (stereo not given) | 109% (inactive) |
| Cc1cc(N/C=c2\sc3ncnn3c2=O)no1 | 101% (inactive) |
| CSc1nc(NCCN2CCOCC2)c(C#N)c(-c2cccc([N+](=O)[O-])c2)n1 | 113% (inactive) |
| Oc1ccccc1-c1nc2c3ccccc3c3ccccc3c2o1 | 83% (inactive) |
| C=C(CNCCc1ccc(O)cc1)[C@@H]1CC[C@]2(CO)CC[C@]3(C)[C@H](CC[C@@H]4[C@@]5(C)CCC(N)C(C)(C)[C@@H]5CC[C@]43C)[C@@H]12 (stereo not given in full) | -88.4% (active) |
| O=C1c2cccnc2C(=O)c2c1c(C(=O)OCCN1CCCCC1)c1ccccn21 | -16.6% (active) |
| O=c1c2cc(F)ccc2sc2c(NCCO)nc3ccccc3c12 | 80.3% (inactive) |
| N#CCCCCCn1c2ccccc2c2c3c(c4c5ccccc5[nH]c4c21)C(=O)N(O)C3=O | -32% (active) |
| N#Cc1ccc(O)c(C2=NCC(c3ccccc3)O2)c1 (stereo not given) | 32.3% (inactive) |
| CC1=C(C(=O)c2ccccc2)C(c2ccc3c(c2)OCO3)NC(=S)N1 (stereo not given) | 54.3% (inactive) |
| CC(C)CCC[C@@H](C)[C@H]1CCC2C3=CCn4c(=O)ccc(=O)n4C3CC[C@@]21C (stereo not given in full) | -49% (active) |
| CN1CCN(Cc2ccc(NC(=O)c3cncc(C#Cc4cnc5cccnn45)c3)cc2C(F)(F)F)CC1 | 37.8% (inactive) |
| N#CC1C(=O)NC(c2ccccc2[N+](=O)[O-])c2sc3c(F)cccc3c21 (stereo not given) | -49% (active) |
| Cc1ccc(S(=O)(=O)NCCNc2cc(-c3cn(C(C)(C)C)nc3-c3cccc(O)c3)ccn2)cc1 | 35.8% (inactive) |
| CSc1nn(-c2ccccc2)c2ncnc(Oc3ccccc3)c12 | 88.6% (inactive) |

| SMILES | growth |
| --- | --- |
| N#C/C(=C\c1ccc(-c2ccc(Br)cc2)o1)c1nc(-c2cccs2)cs1 | 6.37% (active) |
| CSC(SC)=C(C#N)c1nc2ccccc2s1 | 43.8% (inactive) |
| Nc1ccccc1NC(=O)CCCCC(=O)Nc1ccc2c(c1)/C(=C/c1ccc[nH]1)C(=O)N2 | 50.4% (inactive) |
| COc1ccc(C(=O)c2cc(OC)c(OC)c(OC)c2)cc1OC(=O)C(Cl)(Cl)Cl | 35.8% (inactive) |
| Nc1c(C(=O)Nc2cccc(Cl)c2)sc2ncc(Cl)cc12 | 95.3% (inactive) |
| C/C(=C(/c1ccc(O)cc1)c1ccc(OCCN2CCCC2)cc1)c1ccc(Cl)cc1 | 13.5% (inactive) |
| NS(=O)(=O)c1ccc(-n2ncc3c(=O)[nH]c(CN4CCN(c5cc6c(cc5F)c(=O)c(C(=O)O)cn6C5CC5)CC4)nc32)cc1 | 95.4% (inactive) |
| Cc1ccc(-c2nc3ccccc3c(=O)n2/N=C/c2cccc3ccccc23)cc1 | 80.9% (inactive) |
| COc1cc(-c2nc(SCC(C)C)nc(Nc3cccc4ccccc34)c2C#N)cc(OC)c1OC | 116% (inactive) |
| Cc1c(C(=O)NCCCc2ccccc2)sc2ncc(-c3ccc(Br)cc3)n12 | 108% (inactive) |
| COc1ccc(C(=O)n2nc(-c3ccccc3)nc2N)cc1OC | 68.8% (inactive) |
| Cc1sc2nc3[nH]/c(=C\c4ccc(Cl)cc4)c(=O)n3c(=O)c2c1C | 101% (inactive) |
| COc1ccc(/C=N\NC(=O)c2ccncc2)cc1O | 92.8% (inactive) |
| O=C(CCCCCCCC(=O)N1CCCCC1)N1CCCCC1 | 105% (inactive) |
| CONC1=Nc2cc(NC(N)=NCc3ccccc3)c(N(C)C3CCCCC3)cc2OC1 | -23.4% (active) |
| O=S(=O)(Nc1ccc(F)c(Cl)c1)c1ccc(-c2cnc(C3CC3)o2)cc1 | -23.9% (active) |
| C[C@H]1[C@H](C)CC[C@]2(C(=O)N3CCN(C)CC3)CC[C@]3(C)C(=CC[C@@H]4[C@@]5(C)C/C(=C/c6ccco6)C(=O)C(C)(C)[C@@H]5CC[C@]43C)[C@H]12 | 19.2% [100 µM] (inactive) |
| CC[C@]1(O)C[C@@H]2CN(CCc3c([nH]c4ccccc34)[C@@](C(=O)OC)(c3cc4c(cc3OC)N(C)[C@H]3[C@@](O)(C(=O)OC)[C@H](OC(=O)CCCBr)[C@]5(CC)C=CCN6CC[C@]43[C@@H]65)C2)C1 | 31.8% (inactive) |
| Cc1ccc2c(n1)C(=O)C(Cl)=C(Nc1ccccc1C(C)C)C2=O | 34.9% (inactive) |
| CCN(Cc1ccccc1)c1ccc(SC#N)cc1 | 72.3% (inactive) |
